Values joined by “and” are separate entries in the source; they are usually repeats but may differ in a detail not shown here. Equal entries are not always repeated. Active and inactive are the calls of the source.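 Rule for the calls, unless noted: active = inhibition at or above 50% relative to wild type and mutant plate controls; inactive = inhibition below 50%.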
Assays:
[1] = inhibitors of TNFa-induced NFkB p65 translocation, primary screen, imaging, HUVEC, MLSMR starter and 10KST1 sets (AID 438;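 active = inhibition above 20% together with a positive visual image hit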;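 note: compound added about 3h40 before a 20 min TNFalpha stimulation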;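 for inhibition: signal is the nuclear over cytoplasmic p65 intensity ratio per well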); settings: HUVEC TNFa-induced p65 nuclear translocation; cell count: measured here: nuclei count (cytotoxicity indicator), at 2.08 µM; inhibition: at 2 µM, stronger effect = higher value, 0% TNFa-plus-vehicle, 100% no-TNFa wells
[2] = reduction of polyQ htt aggregates in cells – imaging, exon1htt(103Q)mCFP cells, high-content imaging, primary screen (AID 483;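 active = visual image review flags a hit and inhibition of aggregation exceeds 20%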;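 note: compound exposure lasted 3 days before fixation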;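 for nuclei count: percent of the per-plate median nuclei count of sample wells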); settings: exon1htt(103Q)mCFP cell line, aggregate imaging, at 2 µM; inhibition of aggregation: stronger effect = higher value; nuclei count: measured here: cell count, toxicity
[3] = endothelial E-selectin expression blockers – imaging, HUVEC, immunofluorescence, MLSMR starter and 10KST1 sets, primary screen (AID 487;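 active = visually confirmed hit in the image check and inhibition above 20%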;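 for inhibition: signal is fraction of cell area covered by stained E-selectin grains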;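 for nuclei count: 100% = median nuclei count of all wells on the same plate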); settings: HUVEC TNFalpha-induced E-selectin immunofluorescence imaging, at 2 µM; inhibition: stronger effect = higher value; nuclei count: measured here: cell number, toxicity
[4] = Primary imaging screen for DUSP6 inhibitors that restore phospho-Erk in transfected HeLa cells, chemical complementation (AID 609;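 active = compounds giving at least 50% inhibition in the cell-based MKP-3 phosphatase rescue imaging test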;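 for inhibition: phospho-Erk level distribution per well compared with pooled transfected vehicle control wells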); settings: HeLa MKP-3 transfected, phospho-Erk imaging KS statistic, at 10 µM, cells stimulated with TPA for 15 min
[5] = target: Dual specificity protein phosphatase 6 (Homo sapiens) (UniProt Q16828); test: as above; settings: HeLa MKP-3 transfected, phospho-Erk imaging KS statistic; at 10 µM; stronger effect = higher value; cells stimulated with TPA for 15 min
Chain of Dual specificity protein phosphatase 6 (Homo sapiens) (Q16828 whole entry, looked up): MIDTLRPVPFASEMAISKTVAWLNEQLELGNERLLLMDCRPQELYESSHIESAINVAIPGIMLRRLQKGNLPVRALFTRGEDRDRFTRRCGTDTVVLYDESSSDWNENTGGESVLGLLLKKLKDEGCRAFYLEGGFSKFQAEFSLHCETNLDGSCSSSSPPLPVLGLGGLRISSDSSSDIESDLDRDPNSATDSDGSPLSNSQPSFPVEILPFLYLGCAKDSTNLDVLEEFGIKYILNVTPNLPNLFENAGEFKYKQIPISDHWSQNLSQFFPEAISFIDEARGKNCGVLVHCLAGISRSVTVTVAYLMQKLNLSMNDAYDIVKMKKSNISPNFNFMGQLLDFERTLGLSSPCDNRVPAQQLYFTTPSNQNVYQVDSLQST

[6] = target: Voltage-gated potassium channel subunit beta-2 (Rattus norvegicus) (UniProt P62483); test: inhibitors of rat Kvbeta2 reductase activity – biochemical, NADPH fluorescence, primary screen (AID 622;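 active = fluorescence slope higher than the sample average by over 3 SD, cut at about -0.22 in these data, passing the limit was not always enough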;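 note: slope of raw intensity against log time taken from 70 to 1610 s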); settings: recombinant KvBeta, 4-cyanobenzaldehyde reduction, at 10 µM, stronger effect = higher value
Chain of Voltage-gated potassium channel subunit beta-2 (Rattus norvegicus) (P62483 whole entry, looked up): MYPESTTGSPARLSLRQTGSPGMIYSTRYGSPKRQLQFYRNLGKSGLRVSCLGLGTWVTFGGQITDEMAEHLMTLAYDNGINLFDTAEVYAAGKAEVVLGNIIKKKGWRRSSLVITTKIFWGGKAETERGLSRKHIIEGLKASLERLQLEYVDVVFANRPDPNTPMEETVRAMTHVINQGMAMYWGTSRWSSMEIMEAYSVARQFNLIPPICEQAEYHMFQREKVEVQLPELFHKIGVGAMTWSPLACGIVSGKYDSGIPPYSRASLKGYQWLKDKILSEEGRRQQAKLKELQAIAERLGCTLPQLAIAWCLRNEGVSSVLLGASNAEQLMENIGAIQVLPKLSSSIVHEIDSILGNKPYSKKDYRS

[7] = target: Voltage-gated potassium channel subunit beta-2 (Rattus norvegicus) (UniProt P62483); test: enhancers of rat Kvbeta2 NADPH turnover – biochemical, NADPH fluorescence, primary screen (AID 623;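 active = NADPH fluorescence slope more negative than the mean of all samples by about 3 SD, 99.7% confidence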;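 note: fluorescence intensity change per second fitted from 20 to 320 s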); settings: Recombinant KvBeta, NADPH fluorescence decrease slope, 10 min; at 10 µM; stronger effect = lower value
[8] = target: Alpha-2C adrenergic receptor (Homo sapiens) (UniProt P18825); test: compounds altering alpha2C-coupled GIRK flux – cell-based, HEK293 alpha2C/GIRK1/2, thallium flux, primary screen (AID 624;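 active = fluorescence slope after compound addition differing from the mean of all screened samples at 99.7% confidence, in either direction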;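 note: slope of fluorescence ratio to pre-addition baseline per second over 15 to 24 s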); settings: thallium flux BTC fluorescence, at 10 µM, actives lie on both sides
Chain of Alpha-2C adrenergic receptor (Homo sapiens) (P18825 whole entry, looked up): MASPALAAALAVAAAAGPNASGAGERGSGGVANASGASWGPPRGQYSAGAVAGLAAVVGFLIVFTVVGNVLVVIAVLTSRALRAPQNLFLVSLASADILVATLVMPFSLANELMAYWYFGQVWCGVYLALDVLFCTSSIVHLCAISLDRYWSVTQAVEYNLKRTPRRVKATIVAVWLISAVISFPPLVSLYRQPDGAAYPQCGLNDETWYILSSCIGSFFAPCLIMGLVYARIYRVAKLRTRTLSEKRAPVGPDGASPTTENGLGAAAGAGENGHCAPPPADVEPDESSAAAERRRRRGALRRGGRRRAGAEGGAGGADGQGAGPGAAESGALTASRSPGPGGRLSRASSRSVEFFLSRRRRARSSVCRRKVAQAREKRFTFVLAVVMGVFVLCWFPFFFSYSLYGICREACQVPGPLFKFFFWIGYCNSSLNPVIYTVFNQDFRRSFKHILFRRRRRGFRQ

[9] = inhibitors of larval lipid processing in zebrafish, primary screen, whole organism, PED6 fluorescence, gall bladder and intestine (AID 686;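 active = a full or partial loss of lipid-probe fluorescence in the fish gall bladder, intestine or both, judged by eye; inactive = no fluorescence loss, or compound toxic to the fish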;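 note: larvae 5 to 7 days old with five fish per well; signal comes from phospholipase A2 cleavage of quenched PED6 carried via bile; overnight exposure to compound and PED6 before scoring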); settings: Zebrafish larvae PED6 lipid processing, fluorescence scoring; screened at 20 µM (by protocol)
[10] = loss of swimming-algae plug formation – whole organism, Chlamydomonas reinhardtii, WT vs cilia-less mutant, absorbance, 96-well, primary screen (AID 463189); settings: Chlamydomonas reinhardtii gravitaxis, OD600 absorbance, 2 days; at 10 µM; stronger effect = higher value;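 note: 0% = wild type cc124 cells in DMSO and 100% = ciliumless bld1 mutant cells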
[11] = blockers of RIG-like receptor reporter activation – cell-based, Sendai virus stimulus, luciferase, 10K MLSCN set, TLR/RLR signaling modifier project, primary screen (AID 602276;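 active = inhibition at or above 50% at 10 µM; inactive = inhibition below 50%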;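 note: firefly luciferase from ISG56 promoter only with Renilla not read in this screen; 0% = Sendai virus plus DMSO and 100% = medium plus DMSO without virus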); settings: HEK293 RL24 IRF3 luciferase reporter, at 10 µM, stronger effect = higher value
[12] = TLR3 IRF3 reporter activation blockers – cell-based, poly I:C stimulus, luciferase, 10K MLSCN set, primary screen (AID 602277;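 active = inhibition of the reporter signal at or above 50%; inactive = inhibition below 50%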); settings: HEK293-TLR3 RL24 IRF3 luciferase reporter, at 10 µM, stronger effect = higher value
[13] = measured here: cell density z-score
[14] = measured here: nuclear c-Myc green intensity z-score
[15] = measured here: nuclear pErk red intensity z-score, stronger effect = higher value

Row | Compound | cell count [1] | inhibition [1] | inhibition of aggregation [2] | nuclei count [2] | inhibition [3] | nuclei count [3] | z-score [4, 13] | z-score [4, 14] | z-score [4, 15] | inhibition [5] | fluorescence slope [6] | NADPH fluorescence slope [7] | slope [8] | outcome [9] | inhibition [10] | inhibition [11] | inhibition [12]
1 | COc1cc(/C=C/C(=O)CC(=O)/C=C/c2ccc(O)c(OC)c2)ccc1O | 581 | -5.9% (inactive) | -6.4% (inactive) | 105% | -31.2% (inactive) | 119% | -0.124 | 0.198 | 0.203 | -8.38% (inactive) | -0.185 (active) | -1.1e-05 (inactive) | 0.0285 (active) | inactive | 102% (active) | 7.07% (inactive) | 6.1% (inactive)
2 | CC1C/C=C/C=C/C=C/C=C/C(O[C@@H]2O[C@H](C)[C@@H](O)[C@H](N)[C@@H]2O)CC2OC(O)(CC(O)CC3OC3/C=C/C(=O)O1)CC(O)C2C(=O)O (stereo not given in full) | 624 | -3.2% (inactive) | 0.7% (inactive) | 111% | -59.4% (inactive) | 135% | -0.528 | -0.94 | -0.621 | 11.3% (inactive) | -0.469 (inactive) | -4.6e-05 (inactive) | 0.00542 (inactive) | inactive | 1.43% (inactive) | 7.33% (inactive) | 28.4% (inactive)
3 | N=c1c[n+](N2CCOCC2)[n-]o1 | 605 | -7.1% (inactive) | 4.6% (inactive) | 86.9% | -109% (inactive) | 139% | 0.144 | -0.44 | 0.201 | -8.38% (inactive) | -0.496 (inactive) | -5.7e-05 (inactive) | 0.00445 (inactive) | inactive | 5.26% (inactive) and -2.73% (inactive) | 19.5% (inactive) | 43.7% (inactive)
4 | CC(COc1ccccc1)NC(C)C(O)c1ccc(O)cc1 (stereo not given) | 534 | -7.4% (inactive) | -13.1% (inactive) | 100% | -135% (inactive) | 121% | -1.06 | -0.532 | 0.827 | -12.3% (inactive) | -0.54 (inactive) | 4.6e-06 (inactive) | 0.00639 (inactive) | inactive | -3.83% (inactive) | -5.16% (inactive) | -30% (inactive)
5 | CC1(C)Cc2c(c(N3CCOCC3)nc3sc(C#N)c(N)c23)CS1 | 626 | -0.4% (inactive) | -6.4% (inactive) | 114% | -68.9% (inactive) | 120% | -0.238 | -0.405 | 0.382 | 5.42% (inactive) | -0.0293 (active) | -1.7e-06 (inactive) | 0.00535 (inactive) | inactive | 21.2% (inactive) | -2.57% (inactive) | 16.1% (inactive)
6 | O=C(O)CN(c1ccccc1)C1SC(=O)NC1=O (stereo not given) | 606 | -0.1% (inactive) | 5.9% (inactive) | 107% | -50.9% (inactive) | 140% | -0.0323 | -0.911 | 0.397 | 16.1% (inactive) | -0.506 (inactive) | -3.4e-05 (inactive) | 0.00506 (inactive) | inactive | 31.8% (inactive) | 11.9% (inactive) | 13.7% (inactive)
7 | CC1(C)Cc2c(sc3c2C2=NCCN2C=N3)CO1 | 624 | -7% (inactive) | 4.2% (inactive) | 124% | -54.1% (inactive) | 139% | -0.0476 | 0.11 | -0.119 | -2.69% (inactive) | -0.328 (inactive) | -8.5e-06 (inactive) | 0.00463 (inactive) | inactive | 63.1% (active) | -17.5% (inactive) | -3.31% (inactive)
8 | Nc1nnc(-c2cccc(Cl)c2Cl)c(N)n1 | 697 | -8.4% (inactive) | 2.2% (inactive) | 112% | -39.9% (inactive) | 139% | -0.0756 | -0.0257 | 1.16 | 1.48% (inactive) | -0.527 (inactive) | -7.1e-06 (inactive) | 0.00578 (inactive) | inactive | -6.28% (inactive) and 7.36% (inactive) | -2.35% (inactive) | 13.8% (inactive)
9 | CC1=C(/C=C/C(C)=C/C=C/C(C)=C/C(=O)O)C(C)(C)CCC1 | 678 | 3.5% (inactive) | -22.6% (inactive) | 97.6% | -69% (inactive) | 121% | -0.898 | 1.94 | -1.68 | 19% (inactive) | -0.448 (inactive) | -4.4e-05 (inactive) | 0.00401 (inactive) | inactive | 8.28% (inactive) and -12% (inactive) | -11.8% (inactive) | -27.2% (inactive)
10 | CCC(C(=O)OCCN(CC)CC)c1ccccc1 (stereo not given) | 572 | -11.1% (inactive) | -9.9% (inactive) | 104% | -56.9% (inactive) | 130% | 1.14 | 1.04 | 0.111 | 19.2% (inactive) | -0.459 (inactive) | -3.7e-05 (inactive) | 0.00422 (inactive) | inactive | 21.8% (inactive) | 8.3% (inactive) | 34.3% (inactive)
11 | O=C(O)c1cc(-c2ccccc2)nc2ccccc12 | 572 | -5.1% (inactive) | -4.1% (inactive) | 92.2% | -66.9% (inactive) | 121% | 0.461 | 0.0575 | -0.708 | -0.493% (inactive) | -0.459 (inactive) | -5.4e-05 (inactive) | 0.00561 (inactive) | inactive | -8.89% (inactive) | 5.39% (inactive) | 34.2% (inactive)
12 | CN(C)c1ccc(O)c2c1CC1CC3[C@@H](N(C)C)C(=O)C(C(N)=O)=C(O)[C@]3(O)C(=O)C1=C2O (stereo not given in full) | 516 | -12.2% (inactive) | 71.3% (active) | 103% | -55.7% (inactive) | 131% | 0.362 | 0.874 | 0.268 | 1.48% (inactive) | -0.51 (inactive) | -5e-06 (inactive) | 0.00461 (inactive) | inactive | 82.6% (active) | 17.8% (inactive) | 26.1% (inactive)
13 | COc1ccc(Cn2c(CCCO)nc3ccccc32)cc1OC | 577 | -7.7% (inactive) | -17% (inactive) | 105% | -84% (inactive) | 122% | -0.981 | 1.12 | 1.14 | -5.89% (inactive) | -0.412 (inactive) | -4.3e-05 (inactive) | 0.0064 (inactive) | inactive | 2.72% (inactive) | 13.3% (inactive) | 22.4% (inactive)
14 | Cn1ncc2c(Nc3ccccc3Br)ncnc21 | 339 | -21% (inactive) | 21.2% (inactive) | 99.3% | -72.4% (inactive) | 128% | 0.246 | -0.649 | -0.252 | 14% (inactive) | -0.443 (inactive) | -2.6e-05 (inactive) | 0.00658 (inactive) | inactive | 13.6% (inactive) | 2.79% (inactive) | -6.76% (inactive)
15 | Cc1ccc2nc(C(F)(F)F)c(C#N)c(N)c2c1 | 451 | -9.7% (inactive) | 11% (inactive) | 77.3% | -14.1% (inactive) | 90.7% | -0.557 | -0.479 | -0.0348 | 1.75% (inactive) | -0.49 (inactive) | -2e-05 (inactive) | 0.00524 (inactive) | inactive | -8.78% (inactive) | 20% (inactive) | -10.8% (inactive)
16 | CCOC(=O)C1CSc2[nH]c(=O)sc2C1c1ccccc1 (stereo not given) | 537 | -1.3% (inactive) | -4% (inactive) | 126% | -19.3% (inactive) | 144% | 0.417 | -0.0363 | 0.692 | -1.12% (inactive) | -0.378 (inactive) | -6.9e-05 (inactive) | 0.00596 (inactive) | inactive | -4.31% (inactive) | 5.91% (inactive) | 99.1% (active)
17 | CC1Cc2ccccc2N1NC(=O)c1ccc(Cl)c(S(N)(=O)=O)c1 (stereo not given) | 657 | -3.7% (inactive) | 4.2% (inactive) | 112% | -59.9% (inactive) | 121% | 0.724 | -0.336 | -0.652 | 21.2% (inactive) | -0.544 (inactive) | -5e-05 (inactive) | 0.0056 (inactive) | inactive | 18.3% (inactive) | -7.5% (inactive) | -10.9% (inactive)
18 | Cn1c(=O)c2[nH]cnc2n(C)c1=O | 656 | -1.4% (inactive) | 12.3% (inactive) | 83.7% | -74.2% (inactive) | 142% | -0.0459 | 0.0873 | -0.896 | 19% (inactive) | -0.453 (inactive) | -2.6e-05 (inactive) | 0.00501 (inactive) | inactive | -1.38% (inactive) and -11.3% (inactive) | 6.67% (inactive) | 32.1% (inactive)
19 | O=C(CSc1nnc(-c2ccccc2)c(-c2ccccc2)n1)N1CCOCC1 | 611 | -6.9% (inactive) | 15.5% (inactive) | 96.7% | -44.9% (inactive) | 134% | -0.179 | -0.654 | 1.26 | -3.5% (inactive) | -0.397 (inactive) | -1.1e-05 (inactive) | 0.00498 (inactive) | inactive | 9.56% (inactive) | 14.8% (inactive) | 18% (inactive)
20 | c1ccc(CN(CC2=NCCN2)c2ccccc2)cc1 | 455 and 493 | 0% (inactive) and 19.7% (inactive) | 9.9% (inactive) and 6.3% (inactive) | 97.2% and 85% | -8.6% (inactive) and -65.1% (inactive) | 98.7% and 128% | 0.164 and -0.173 | 0.692 and 0.37 | -0.518 and 0.488 | 8% (inactive) and 13.3% (inactive) | -0.512 (inactive) and -0.523 (inactive) | -3e-05 (inactive) and -2.5e-05 (inactive) | 0.00381 (inactive) and 0.00497 (inactive) | inactive | -11.5% (inactive) and 25.6% (inactive) | -7.89% (inactive) and 7.92% (inactive) | 0.563% (inactive) and 36.8% (inactive)

From PubChem BioAssay
